# Screens from PubChem.
# ELG1 repair inh: qHTS screen for small molecules that inhibit ELG1-dependent DNA repair in human embryonic kidney (HEK293T) cells expressing luciferase-tagged ELG1. Potency, µM (doses to about 46.1 µM), inactives show top-dose activity change, negative = inhibition, most hits filed as inhibitors. HEK293T ELG1-luciferase reporter, luminescence, 16 h; DNA damage induced by 5-fluorouridine. 330,000 tested, 2.3% active. AID 504467, 2011; further: on the % scale 0 is the no-effect control and ±100 the full control effect; nearly all actives have a fitted effect of over 55% in size
#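 Step one: seed 2,000 cells per well. Step two: pin-transfer compound or DMSO alongside 5-fluorouridine. Step three: incubate 16 hr, 37 °C, 5% CO2. Step four: add ONE-Glo, wait 30 min, read luminescence.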
# SW480 rereplic: A quantitative high throughput screen for small molecules that induce DNA re-replication in SW480 colon adenocarcinoma cells. SW480 DNA re-replication, Hoechst DNA content imaging, 48 h. Potency, µM (doses to about 46.1 µM), for inactives: top-dose re-replication activation, actives largely listed as activators. 340,000 tested, 1.8% active; further: % of control where 0% means no effect; nearly all actives have a fitted effect of over 55% in size
#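 250 cells/well; 23 nL cpd via pin tool; 48 hr, 37 C, 5% CO2; Hoechst 40 min; imager read of total nuclear intensity, ex 405/em 500-530 nm.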
# KB-3-1 tox: qHTS assay for MDR1-selective chemotherapeutics: Primary screen using the parental adenocarcinoma cell KB-3-1. KB-3-1 viability, CellTiter-Glo ATP luminescence, 72 h. Potency, µM (top dose mostly 46.1 µM), actives largely listed as cytotoxic. 400,000 tested, 1.4% active; further: on the % scale 0 is the no-effect control and ±100 the full control effect; nearly all actives have a fitted effect of over 60% in size
#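 Parental KB-3-1 adenocarcinoma cells in phenol-red-free DMEM with 10% FBS were pin-treated with compounds at several concentrations, incubated 72 h at 37 °C, and viability read by CellTiter-Glo luminescence; concentration-effect curves were fitted after normalization.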
# MCF10A rerep: A quantitative high throughput screen for small molecules that induce DNA re-replication in MCF 10a normal breast cells; Potency, µM (doses to about 46.1 µM), inactives show at the top dose activity, positive = re-replication, hits mostly activators; 350,000 tested, 2.9% active; MCF 10A DNA re-replication, Hoechst nuclear intensity, 48 h; further: % of control where 0% means no effect; nearly all actives have a fitted effect of over 50% in size
# KB-V1 MDR tox: qHTS assay for MDR1-selective chemotherapeutics: Primary screen using the drug-selected MDR subline cells KB-V1 | 400,000 tested, 3.4% active | KB-V1 MDR cells viability, CellTiter-Glo, 72 h | AID 1347076, 2019 | Potency, µM (titrated, usually from 46.1 µM), actives largely listed as cytotoxic; further: on the % scale 0 is the no-effect control and ±100 the full control effect; nearly all actives have a fitted effect of over 60% in size
#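 Cytotoxicity toward P-gp-expressing KB-V1 cells was determined as loss of CellTiter-Glo luminescence after 72 h at 37 degrees C. Compounds were tested in quantitative HTS format across a concentration range, with curves fitted to normalized data.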
# Active calls of the source: *; i = inactive; ? = inconclusive; . = not tested or not shown. Rows were chosen to be rich in hits. Some 8.2% of all compounds tested hit in one or more screens of this group. The call rests on the fitted dose curve; in most records, active means well fitted curve in the direction sought with a large enough effect; inconclusive means small, poorly fitted or top-dose-only effect, or another doubt; inactive means no such curve, though single readings can be large; an effect the other way counts as inactive or inconclusive. Potency means the concentration at half of the fitted maximal effect.
SMILES,ELG1 repair inh,SW480 rereplic,KB-3-1 tox,MCF10A rerep,KB-V1 MDR tox
COc1ccc(C2(C)NC(=O)N(CC(=O)NC3CC3)C2=O)cc1 (centres undefined),17.2%,2.3%,i,-17.9%,i
CSc1cc(C)c(OCC(=O)Nc2c(C)nn(C)c2C)c(C)c1,2.5%,2.2%,?,19.8%,?
Clc1ccc(CN2CCC(CNc3ncnc4onc(-c5ccc(Cl)cc5)c34)CC2)cc1,.,.,i,.,i
COc1cc(C)ccc1OCC(=O)Nc1ccccc1N1CCOCC1,4.2%,-6.0%,i,19.3%,5.8µM*
N#C/C(=C/c1cn(-c2ccccc2)nc1-c1cccc(OCc2ccccc2)c1)C(=O)NCCCn1ccnc1,13µM*,?,i,13µM*,9.2µM*
Cc1ccc(NC(=O)c2cccs2)cc1[N+](=O)[O-],?,5.6%,i,5.1%,?
CN1c2ccccc2C(O)=C(C(=S)Nc2ccccc2)S1(=O)=O,2.6%,-9.5%,i,6.8%,i
COc1ccc(-c2coc3cc(OC(C)=O)c(OC)cc3c2=O)cc1,?,-8.0%,i,-36.8%,i
O=C(NNC1=Nc2cccc3cccc1c23)c1ccc(Br)cc1,-6.7%,18.4µM*,?,14.6µM*,i
Cn1ccn(CCCCCCn2ccn(C)c2=S)c1=S,.,.,i,.,i
O=C(Nc1ccc2ccccc2c1)Nc1nnc(-c2ccc(Cl)cc2Cl)s1,.,.,i,.,i
CC(=O)c1ccc(N2C(=NC(=O)C3CCCCC3)SC3CS(=O)(=O)CC32)cc1 (centres undefined),-2.4%,10.4%,i,2.7%,i
CS(=O)(=O)N(Cc1ccc(F)cc1)Cc1nc2ccccc2c(=O)[nH]1,-3.5%,8.5%,i,0.0%,i
CCCCNC(=O)[C@@H]1CC=C[C@@H]2CCN(C3CCCCC3)C(=O)[C@@H]21,.,.,i,.,?
Cc1ccc(OCCCn2cc(C#N)c3ccccc32)cc1,-13.4%,?,?,-4.8%,16.4µM*
COc1ccc(-c2nc(-c3ccc(NC(=O)c4ccncc4)cc3)no2)cc1OC,?,0.6%,?,11.0%,10.3µM*
O=S(=O)(c1cccs1)N1CCN(Cc2nc3ccccc3s2)CC1,?,6.1%,i,4.7%,23.1µM*
CCn1c2ccccc2c2cc(CNCc3ccc(OC)cc3OC)ccc21,-26.6%,?,i,7.31µM*,i
CN(Cc1ccccc1)CC(O)COc1ccc(CNCCc2ccncc2)cc1 (centres undefined),-2.0%,18.4µM*,i,?,?
O=C(Nc1ccc2nc3n(c(=O)c2c1)CCCCC3)c1c(F)ccc([N+](=O)[O-])c1F,?,1.3µM*,2.31µM*,?,16.4µM*
CCOC(=O)Cn1c(=O)n(CC2CCCO2)c2nc(-c3ccc(C(C)C)cc3)nc(C(N)=O)c21 (centres undefined),.,.,i,.,?
CCc1ccc(CNC(=O)c2cc3c(s2)-c2ccccc2OC3)cc1,.,.,14.6µM*,.,?
CC(C)(C)c1nnc(NC(=O)c2cc(-c3ccccc3)nc3ccccc23)s1,-9.5%,-0.8%,i,20.3%,i
O=C1c2ccc(-c3nc4ccccc4o3)cc2C(=O)N1Cc1ccccc1,.,2.8%,i,5.9%,7.31µM*
Cc1ccc2[nH]c(=O)c(CN(CC3CCCO3)C(=S)Nc3ccccc3)cc2c1 (centres undefined),?,?,?,?,4.11µM*
Cc1ccc2cc(CN(Cc3cccs3)Cc3nnnn3C(C)(C)C)c3nnnn3c2c1,-12.8%,.,.,.,.
Cc1ccc(NC(=O)c2ccc([N+](=O)[O-])o2)c(C)c1,-10.8%,?,?,?,?
